# High-throughput results: PubChem BioAssay, National Center for Advancing Translational Sciences (NCATS)
# Sampled rows, rich in hits. Any-hit rate of the full collection: about 9.9%.
# Tau ThT inhib: tau fibrillization inhibition (ThT binding); P10636; recombinant tau K18 P301L, heparin-induced fibrillization, ThT fluorescence; Potency, µM (titrated, usually from 57.4 µM), for the others: at the highest dose activity, negative = inhibition, actives largely listed as inhibitors; actives 2.1% (n = 270,000); AID 1460; active = well fitted curve in the direction sought with a large enough effect; inconclusive = small, poorly fitted or top-dose-only effect, or another doubt; inactive = no such curve, though single readings can be large; an effect the other way counts as inactive or inconclusive; also: nearly all actives have a fitted effect of over 55% in size
# Target sequence (P10636 561-689 P618L limits assumed): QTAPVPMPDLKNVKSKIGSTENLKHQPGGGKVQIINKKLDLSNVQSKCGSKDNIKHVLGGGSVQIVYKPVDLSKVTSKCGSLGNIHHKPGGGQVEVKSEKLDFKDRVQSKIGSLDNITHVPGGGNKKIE
#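 Using a mix of unlabeled (15 uM) and Alexa 594-labeled (0.24 uM) tau K18 P301L, heparin-triggered fibrillization over 6 hr at 37 C was scored by ThT fluorescence.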
# Tau fluor cs: counter-screen for tau fibril formation inhibitors | actives 0.93% (n = 280,000) | tau K18 P301L (four-repeat tau fragment) Alexa594 fluorescence, heparin fibrillization | Potency, µM (doses to about 57.7 µM), for the others: at the top dose activity change, negative = decrease; active = well fitted curve in the direction sought with a large enough effect; inconclusive = small, poorly fitted or top-dose-only effect, or another doubt; inactive = no such curve, though single readings can be large; an effect the other way counts as inactive or inconclusive; also: nearly all actives have a fitted effect of over 55% in size
#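 Human K18 P301L tau (15 uM unlabeled plus 0.24 uM Alexa 594-labeled, final) in 100 mM sodium acetate pH 7 was mixed with compound and 20 uM heparin and incubated 6 hr at 37 C.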
# HPGD block: HPGD (human) dehydrogenase inhibition; AID 894; P15428; actives 4.3% (n = 150,000); Potency, µM, inactives show at the top dose activity change, negative = inhibition, hits mostly inhibitors; purified HPGD, NADH fluorescence kinetic, PGE2 substrate
# Target sequence (P15428 whole entry, looked up): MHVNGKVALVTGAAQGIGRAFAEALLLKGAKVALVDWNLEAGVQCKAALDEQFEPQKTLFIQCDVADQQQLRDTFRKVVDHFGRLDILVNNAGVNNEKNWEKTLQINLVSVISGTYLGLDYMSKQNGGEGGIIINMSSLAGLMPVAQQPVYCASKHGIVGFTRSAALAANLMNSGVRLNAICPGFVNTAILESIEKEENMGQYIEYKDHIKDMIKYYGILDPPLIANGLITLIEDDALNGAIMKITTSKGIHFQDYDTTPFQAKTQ
#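 NADH formation kinetics: reaction with 30 uM PGE2 and 1 mM NAD+ (final), 20 nM enzyme, Tris-HCl pH 8 with Tween 20, after 15 min compound preincubation at room temperature. Fluorescence change, last versus first of five reads.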
# KDM4E inh: blocks human JMJD2E demethylase activity | JMJD2E catalytic domain, FDH-coupled NADH fluorescence (FDH is formaldehyde dehydrogenase) | Potency, µM (series often up to 57.1 µM), for inactives: top-dose activity change, negative = inhibition, actives largely listed as inhibitors | actives 1.6% (n = 230,000) | AID 2147;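 also: 0% = wells with enzyme and -100% = buffer wells without enzyme; nearly all actives have a fitted effect of over 50% in size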
# Tau fibril FP: blocks human tau fibril formation measured by polarization; actives 0.39% (n = 280,000); AID 1468; K18 P301L tau heparin fibrillization, Alexa594 FP, 6 h; P10636; Potency, µM (highest dose often 57.7 µM), for the others: at the top dose activity, negative = inhibition, hits mostly inhibitors; active = well fitted curve in the direction sought with a large enough effect; inconclusive = small, poorly fitted or top-dose-only effect, or another doubt; inactive = no such curve, though single readings can be large; an effect the other way counts as inactive or inconclusive; also: nearly all actives have a fitted effect of over 55% in size
#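 Quantitative HTS format: compounds meet 15 uM recombinant K18 P301L tau and Alexa 594-tau tracer in 100 mM sodium acetate pH 7; 20 uM heparin triggers fibrillization at 37 C over 6 hr; FP gives the signal.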
# ALDH1A1 block: blocks purified human ALDH1A1 activity; Purified ALDH1A1, NADH fluorescence, propionaldehyde substrate; actives 7.3% (n = 220,000); P00352; AID 1030; Potency, µM (doses to about 75.3 µM), inactives show at the highest dose activity, negative = inhibition, actives largely listed as inhibitors;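 also: plate controls were no enzyme wells and a reference inhibitor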
# Active calls of the source: *; u = inconclusive; x = not tested or not shown; [ ] = another dose, or the depositor's remark. Unless noted, calls follow the shape of the dose curve; as a rule, active = well fitted inhibition curve with a large enough effect (not every such curve was filed as active); inconclusive = small, poorly fitted or top-dose-only effect, or another doubt; inactive = no such curve, though single readings can be large or run the other way. Unless noted, % is scaled to controls: 0 for no effect and ±100 for the full control effect; potency is read from the fitted curve at half-maximal effect.
SMILES,Tau ThT inhib,Tau fluor cs,HPGD block,KDM4E inh,Tau fibril FP,ALDH1A1 block
Cc1occc1C(=O)NCc1ccccc1F,u,-11%,u,-5%,-6%,10µM*
COc1ccc(/C=N/Nc2nnc(C)n2N)cc1OC,28µM*,-19%,x,14µM*,u,5%
CC(C)(Oc1ccc(Cl)cc1)C(=O)NCc1ccco1,u,-7%,-21%,-2%,-4%,13µM*
COc1cccc(C(=O)N(Cc2ccco2)Cc2cc3cccc(C)c3[nH]c2=O)c1,-18%,-1%,x,u,4%,14µM*
CCNc1sc(C(=O)c2cccs2)c(N)c1C#N,28µM*,u,-20%,-20%,u,8.9µM*
COc1ccc(C)cc1NC(=O)CC(=O)Nc1ccc2nc3n(c(=O)c2c1)CCCCC3,-2%,-17%,x,x,-1%,x
COc1cc(C=C2C(=O)c3ccccc3C2=O)cc(OC)c1,x,u,x,-14%,6%,x
N#CC1=C(N)NC(SCc2ccc(Br)cc2)=C(C#N)C12CCCCC2,-19%,10µM*[quencher],-12%,15%,-12%,u
C=CCC(CC=C)(CNC(=O)C(=O)Nc1ccc(C)cc1)c1ccccc1,-1%,1%,x,x,-2%,x
O=c1[nH]c(SCc2c(Cl)c(Cl)c(Cl)c(Cl)c2Cl)nc(=S)[nH]1,x,x,4µM*,x,x,-4%[13.5 µM]
COc1ccc(C2CC(=O)C(C=NCCCN3CCOCC3)=C(O)C2)cc1 (stereo not given),-9%,-1%,-11%,2%,3%,-14%
Cn1nnc(NC(=S)NC(=O)Cc2ccccc2)n1,-12%,-3%,x,-12%,3%,u
C=CCN1C(=O)C2(NC(=O)c3ccccc3N2)c2ccccc21 (stereo not given),0%,-4%,x,u,-9%,u
CCSc1nnc(NC(=O)c2cccnc2Cl)s1,-4%,-1%,-10%,5%,-1%,25µM*
COc1ccc(NC(=O)Cc2coc3cc(C)c(C(C)C)cc23)cc1S(=O)(=O)N1CCOCC1,-10%,u,-14%,u,u,22µM*
COc1cc(-c2nnc3n(CCc4ccccc4)c(=O)c4ccccc4n23)cc(OC)c1OC,5%,-2%,-27%,7%,-5%,0.22µM*
Cc1ccccc1NC(=O)CSc1nc2c(oc3ccccc32)c(=O)n1Cc1ccco1,-5%,-4%,x,x,-7%,x
COc1ccc(NC(=O)Cn2ncc3c(C)n(Cc4cccc(Cl)c4)c(C)c3c2=O)cc1,-6%,-14%,x,x,-13%,x
C[N@@+]1(CC[N@@+]2(C)CCC[C@H]2c2cccnc2)CCC[C@@H]1c1cccnc1,x,x,-13%,x,x,7%[13.5 µM]
Cc1ccc(C(=O)NCc2cccnc2)cc1S(=O)(=O)Nc1ccccc1,-2%,-9%,x,3%,-10%,5%
COc1ccc(N2CCN(CCCNC(=O)c3cc(Nc4ccccc4OC)nc4ccccc34)CC2)cc1,u,8.9µM*[quencher],x,x,-3%,x
CCc1nc(SCC(=O)NCCc2ccccc2)c2c(=O)n(C)c(=O)n(C)c2n1,x,-23%,x,3%,-8%,x
O=c1c2ccccc2nc(/C=C/c2c[nH]c3ccccc23)n1CCO,u,20µM*[quencher],x,-17%,u,0%
CCOc1cccc(NC(=O)c2cccc(F)c2)c1,-12%,-11%,x,7%,-3%,1%
COc1ccc2[nH]c(=O)c(CN(Cc3cccs3)C(=S)Nc3cccc(C)c3)cc2c1,-7%,u,u,0%,u,u
CCCCOP(=O)(c1ccc(N(C)C)cc1)C(O)c1ccncc1 (stereo not given),-2%,5%,-22%,22µM*,-4%,-15%
CCc1ccc(Sc2cc(C(=O)O)c3ccccc3n2)cc1,-3%,-6%,x,x,-6%,x
